The campaign covered roughly 410,000 compounds. About 5,100 (1.2%) were called active. Another 8% or so got no clear call; they are omitted. Shown is part of a subset that was picked to be rich in actives. Unmarked numbers belong to inactive results. The call rests on the fitted dose curve; tested in HEK293T cells.
Experiment: High Throughput Screening for Foot and Mouth Disease Virus Antivirals; further: read-out not given here; nearly all actives have a fitted effect of over 45% in size
Conditions: FMDV antiviral cell-based qHTS; series mostly up to 57.9 µM; activity change, negative = inhibition: at the top concentration
On the % scale 0 is the no-effect control and ±100 the full control effect; potency means the concentration at half of the fitted maximal effect.

| SMILES | Potency | activity change, negative = inhibition |
| --- | --- | --- |
| Cc1ncc2c(c1CNS(=O)(=O)N(C)C)CCN(C(=O)c1ccccc1F)C2 |  | -10.2% |
| O=C(c1cc(C(F)(F)F)cc(C(F)(F)F)c1)N1CCC2(CC1)CN(c1ccncc1)C2 |  | 9.6% |
| CCCN(CCC)CCCNC(=O)Cn1cc2c(n1)-c1c(oc(C(=O)N3CCCC3)c1C)CC2 |  | 5.84% |
| CCC1CN(CCNC(=O)c2cccc(C)n2)Cc2cc(OC)ccc2O1 (configuration not stated) |  | -4.29% |
| CCCNS(=O)(=O)c1ccc(CCC(=O)N2CCCC2)cc1 |  | 11.1% |
| Cn1cc(-c2nc3cnc(N4CCNCC4)nc3n(CCC#N)c2=O)c2ccccc21 |  | -2.62% |
| COc1ccccc1CNc1nc(-c2c(C)noc2C)nc2ccccc12 |  | -10.6% |
| Cc1ccc(OCCSc2nc(C)c(Cc3ccccc3)c(=O)[nH]2)cc1 |  | -10.9% |
| COC(=O)c1ccc(CN2CCCC(C(=O)Nc3cccc(-n4cnnn4)c3)C2)cc1 (configuration not stated) | 28.2 µM (active) |  |
| COc1ccc(CCNC(=O)c2nnc(CS(=O)(=O)c3ccccc3)o2)cc1OC |  | -14.6% |
| CCCC(=O)Nc1ccc(C(=O)NCCCn2ccnc2)cc1 |  | 20.8% |
| Cc1csc(NC(=O)C2CCN(S(=O)(=O)c3ccccc3)CC2)n1 |  | -12.9% |
| O=C(c1ccco1)N1CCC2(CC1)CN(c1ncccn1)C2 |  | -11.2% |
| CCOc1ccc(OCC)c(Nc2nc3ccccc3n3nnnc23)c1 |  | -21% |
| COc1ccc(C2=Nc3cc(C)ccc3OC2)cc1 | 14.1 µM (active) |  |
| COc1cc2c(cc1OC)C(Nc1ccc(S(N)(=O)=O)cc1)=NC(C)(C)C2 |  | 5.48% |
| O=C(O)CCn1cc(C=C2C(=O)NC(=S)NC2=O)c(-c2cccc(Br)c2)n1 | inactive |  |
| CCS(=O)(=O)N1CCN(C(=O)c2cccs2)CC1 |  | -16.9% |
| Cc1ccc2nc(NC(=O)c3nc(SCc4ccccc4F)ncc3Cl)sc2c1 |  | -21.4% |
| Cc1cccc(-n2ncc(C(=O)N3CCc4ccccc4C3)c2C2CCN(C(=O)OC(C)(C)C)CC2)c1 | 2 µM (active) |  |
| COc1cc(=O)n2c(c1C(=O)N(C)Cc1nonc1C)CCN(C(=O)c1ccc(C)cc1C)CC2 |  | 3.5% |
| CC(C)(C)n1ncc2c(=O)n(Cc3ccc(Cl)cc3)cnc21 | 25.1 µM (active) |  |
| COc1ccc(C(=O)Nc2ccccc2C(=O)N/N=C/c2ccc(O)c(OC)c2)cc1 | 3.98 µM (active) |  |
| COc1ccc2c(c1OC)C(=O)OC2Nc1nc(-c2ccccc2)cs1 (configuration not stated) | 15.8 µM (active) |  |
| Cc1ccc(-n2ncc3c(=O)n(Cc4cccc(C(F)(F)F)c4)cnc32)cc1C |  | -4.06% |
| Nc1ccc2c(c1)C(=Cc1cccnc1)c1ccccc1-2 |  | 9.55% |

| SMILES | Potency | activity change, negative = inhibition |
| --- | --- | --- |
| O=C(NC(c1ccc(-c2ccccc2)cc1)c1cnccn1)C1CCN(CCOc2ccc(Cl)cc2Cl)CC1 (configuration not stated) | 35.5 µM (active) |  |
| Cc1cnc(C)c(-c2cc(F)c3c(c2)CC(CNC(=O)c2cccc(Cn4cccn4)c2)O3)n1 (configuration not stated) |  | -15.7% |
| Cc1cccc(N2CCN(C(=O)c3ccc4c(c3)CCN4S(=O)(=O)c3ccccc3)CC2)c1C |  | -17.5% |
| CCc1ccccc1N1CC(c2nc3ccccc3n2CCCCOc2ccccc2)CC1=O (configuration not stated) |  | 0% |
| Cc1nc2cnc(Nc3ccccc3)nc2n(C[C@H]2CCCO2)c1=O |  | -12.6% |
| CCc1nn(CC(=O)Nc2cc(C)cc(C)c2)c(=O)c2cc3sccc3n12 |  | -19% |
| Cc1ccc(-c2cc(C(=O)N/N=C/C=C/c3ccco3)c3ccccc3n2)cc1C | 1.58 µM (active) |  |
| Cc1cnc(CNc2ncncc2-c2ccccc2Cl)cn1 |  | -16.2% |
| Cc1ccc(N2CCN(C(=O)c3cccs3)CC2)c(C)c1 |  | -20.8% |
| N[C@H](Cc1o[nH]c(=O)c1Cl)C(=O)O |  | -15.3% |
| O=C(NCCN1CCOCC1)c1cnn(-c2nccc(-c3cccs3)n2)c1C1CC1 |  | -14.6% |
| COc1cc(C(=O)NNC(=O)c2ccc(S(=O)(=O)N3CCCCC3)cc2)cc(OC)c1OC |  | -17.5% |
| CC(=O)N(CN1C(=O)C2C3C=CC(C3)C2C1=O)c1cccc(Cl)c1 (configuration not stated) |  | 5.14% |
| C/C=C(\C)C(=O)O[C@H]1CC(C)=C2C(=O)C=C(C)C2[C@@H]2OC(=O)[C@@](C)(OC(=O)C=C(C)C)C21 (some centres not stated) |  | -2.11% |
| Cc1cccc(OCCSc2nc3ccc(NC(=O)COc4ccccc4C)cc3s2)c1 |  | 0% |
| CCCCC/C=C\C/C=C\C/C=C\CCCCCCC(=O)NCCO |  | -10.3% [at 6.7 µM] |
| CCC1CN(CCNC(=O)c2ccsc2)Cc2cc(OC)ccc2O1 (configuration not stated) |  | 10.6% |
| NS(=O)(=O)c1ccc(CCNC(=O)CN2C(=O)c3ccccc3S2(=O)=O)cc1 |  | -6.48% |
| COc1ccc(-c2cn3nc(N4CCCC(C(=O)NCCCOC(C)C)C4)sc3n2)cc1 (configuration not stated) |  | -20.5% |
| COc1ccccc1/C=C/C(=O)OCC(=O)NC1CCCCCC1 |  | 0.416% |
| CC1CC[C@@]23CCC4(C)[C@@]5(C)CCC6C(C)(C)C(O)CC[C@@]6(C)C5C=C[C@@]4(OC2=O)C3C1C (some centres not stated) |  | -0.0991% |
| O=C(CSc1nc(Nc2ccccc2)nc(N2CCOCC2)n1)Nc1cc(Cl)ccc1O | 39.8 µM (active) |  |
| COc1ccc(CN2C(=O)C(NC(=O)c3cccc(C)c3)(C(F)(F)F)N=C2c2ccccc2)cc1 (configuration not stated) |  | -15.2% |
| CC(O)(c1cccc(F)c1)c1nc(-c2ccc3c(c2)OCO3)cs1 (configuration not stated) |  | -19.4% |
| CCCCCCCCCCCCn1ccc(=N)cc1 | 17.8 µM (active) |  |
| C#CCN(C[C@@H]1[C@@H](OC(=O)NC2CC2)[C@@H](OC(=O)NC2CC2)Cn2c(=O)ccc(=O)n21)S(=O)(=O)c1ccc(C)cc1 | 20 µM (active) |  |

— PubChem BioAssay AID1159524 (National Center for Advancing Translational Sciences (NCATS), 2015)
